Experimental data as given in PubChem BioAssay AID651958 (The Scripps Research Institute Molecular Screening Center, 2012).
Out of some 370,000 compounds screened, about 2,000 (0.54%) were called active. This is one part of a sample in which actives are shown more often than they occur. Cut-off read from the data, not from the text of the source: active = inhibition above about 30%; inactive = the rest.

system: Crimean-Congo hemorrhagic fever virus L polyprotein viral ovarian tumor (vOTU) protease domain; test: CCHFV vOTU protease inhibitors, primary screen, biochemical, Pep-AMC substrate, fluorescence (AID 651958); settings: at 11.5 µM, stronger effect = higher value; note: 0% = vehicle wells with enzyme and 100% = no enzyme wells

Structure (SMILES)	inhibition
CSCC(=O)N1CCCC(C(=O)c2cc(F)ccc2F)C1 (stereo not drawn)	-7.31% (inactive)
O=C(Cn1cc(C(F)(F)F)ccc1=O)Nc1ccc2c(c1)OCCO2	8.6% (inactive)
NC(=O)COc1ccc(C23CC4CC(CC(C4)C2)C3)cc1	-6.98% (inactive)
CC(C)[C@@H](C(=O)O)N(Cc1cccc(CN([C@H](C(=O)O)C(C)C)S(C)(=O)=O)c1)S(C)(=O)=O	1.18% (inactive)
O=C(NCc1ccc(F)cc1)c1cc(C2CCCCN2C(=O)C2CCCCC2)on1 (stereo not drawn)	33.5% (active)
Cc1ccc(NS(=O)(=O)c2ccc(N/N=C/c3ccccc3OCC(=O)O)c([N+](=O)[O-])c2)c(C)c1	49.3% (active)
CCc1cc(C(=O)N(CC)CC(=O)Nc2c(F)cccc2F)sc1C	19.1% (inactive)
CCCc1ccc(C(O)c2ncc(-c3cccc(OC)c3)[nH]2)cc1 (stereo not drawn)	23.9% (inactive)
O=C1NC(c2ccc(-c3ccccc3[N+](=O)[O-])o2)C(C(=O)c2ccc(Cl)cc2)C(O)(C(F)(F)F)N1 (stereo not drawn)	38.5% (active)
Cc1ccn2c(c1)nc(=O)c1cc(S(=O)(=O)N3CCC(C)CC3)ccc12	-11.7% (inactive)
COc1ccc(C(=O)OCCN(C)C2CN(Cc3cn(Cc4cccc(C)c4)nn3)S(=O)(=O)C2)cc1OC (stereo not drawn)	-1.74% (inactive)
CC1(Cc2cccc(C#N)c2)C(=O)Nc2ccc(-c3cccc(C(F)(F)F)c3)cc21 (stereo not drawn)	21.6% (inactive)
C=CCn1c(SCc2cccc(F)c2)nc2cc(C(=O)N3CCC(C(N)=O)CC3)ccc2c1=O	14.2% (inactive)
CC(C(=O)Nc1ccccc1-c1ccccc1)N1CCOCC1 (stereo not drawn)	30% (active)
O=C(CCl)NNc1cccc(Cl)n1	2.47% (inactive)
CCOC(=O)c1ccc(Nc2cc3ccccc3c(=O)[nH]2)cc1	94.2% (active)
Cc1cc(C)nc(-n2ncc3c2CC(c2ccc(C(C)C)cc2)CC3=O)n1 (stereo not drawn)	2.76% (inactive)
COc1ccc(-c2cn(-c3ccc(C)cc3)c(=O)n2CC(=O)Nc2ccc(OC)c(OC)c2)cc1	15.2% (inactive)
Cc1ccc(-n2c(SCC(=O)Nc3cccc4ccccc34)nnc2-c2ccco2)cc1	7.16% (inactive)
CCCCCCCNc1nc(Cl)nc(NCCO)n1	12.8% (inactive)
CC(C)C[C@H](NC(=O)C1CCC(CNC(=O)[C@@H]2CCCN2C(=O)OC(C)(C)C)CC1)C(=O)O (stereo partly drawn)	-6.89% (inactive)
O=C(c1ccccc1)c1cccn1CC(=O)N1CCN(c2ccc(F)cc2)CC1	-2.38% (inactive)
O=S(=O)(Nc1ccc(O)c2ccccc12)c1ccc(OC(F)(F)F)cc1	72.5% (active)
COc1cccc(CNC(=O)CCC2CCCN(C(=O)c3ccoc3C)C2)c1 (stereo not drawn)	-3.63% (inactive)

Structure (SMILES)	inhibition
COC(=O)[C@]12C[C@H](CC(=O)NCc3ccccc3)C(=O)N(CCC3=CCCCC3)C1=C[C@H](C(C)(C)C)O[C@@H]2C	24.8% (inactive)
C=CCC[C@@H](CCCCC)OC(=O)/C=C/[C@@H](O)[C@H](O)C[C@H](O)CC=C	32.8% (active)
CCn1c(C)nc2cc(C(=O)NNS(=O)(=O)c3ccc(C)cc3C)ccc21	-9.65% (inactive)
CC(NC(=O)CN1CCN(Cc2ccc(Cl)cc2)C1=O)c1ccc2c(c1)OCCO2 (stereo not drawn)	11.5% (inactive)
Cc1ccc(C(=O)CN2C(=O)NC3(CCc4ccccc43)C2=O)c(C)c1 (stereo not drawn)	-4.9% (inactive)
CCOc1cc(NC(=O)CCl)c(OCC)cc1NC(C)=O	11.3% (inactive)
O=C(COc1ccc(Cl)cc1)N1CCN(S(=O)(=O)c2ccc(Cl)cc2)CC1	9.84% (inactive)
O=C(COC(=O)/C=C/c1ccc(S(=O)(=O)N2CCCCCC2)cc1)NCc1ccccc1Cl	-8.91% (inactive)
Cc1cc(C(=O)N/N=C/c2ccc(O)c([N+](=O)[O-])c2)c(C)n1-c1ccc(F)cc1	45.6% (active)
Cc1ccc(-n2ncc(C(=O)NC3CC3)c2C2CCN(C(=O)OC(C)(C)C)CC2)c(C)c1	16% (inactive)
CCOC(=O)[C@H]1[C@H]2COc3ccccc3[C@@H]2N2C(=O)CN(Cc3ccccc3)C(=O)[C@@]12C	-6.74% (inactive)
Cc1cc(C)cc(NC(=S)NCCCN2CCOCC2)c1	0.01% (inactive)
O=C(NCCc1ccc(Cl)cc1Cl)c1cc([N+](=O)[O-])c[nH]c1=O	30.7% (active)
COc1ccc(CNCCCNCc2ccc(OC)c(OC)c2)cc1OC	5.96% (inactive)
Cn1c(=NC(=O)c2ccc3c(c2)OCCO3)sc2cc(S(C)(=O)=O)ccc21	-4.23% (inactive)
CC(=O)N(C1=C(Cl)C(=O)c2ccccc2C1=O)c1ccc(C(=O)O)cc1	99.3% (active)
CCc1cccc(C)c1N(C(=O)Cn1c(CO)nc2ccccc21)C(C)COC (stereo not drawn)	6.13% (inactive)
N#Cc1cccc(CSc2nnc(CCCO)n2-c2ccccc2)c1	-2.93% (inactive)
Cc1ccc(S(=O)(=O)N(C)CC(=O)NCCc2c[nH]c3ccccc23)cc1	1.27% (inactive)
COc1c(Br)cc2c(C)c(C(=O)N3CCOCC3)oc2c1Br	-3.21% (inactive)
COC(=O)[C@]1(Cc2ccccc2)N[C@H](CN(C)S(=O)(=O)c2ccc(OC(F)(F)F)cc2)[C@@H]2C(=O)N(Cc3ccccc3)C(=O)[C@@H]21	3.43% (inactive)
O=C(CSc1nc2[nH]ncc2c(=O)[nH]1)Nc1ccc(F)cc1	-2.83% (inactive)
COc1ccccc1NC1=NC(c2ccc(Cl)cc2)N=C(N)N1 (stereo not drawn)	2.38% (inactive)
CCCCN(CC(=O)Nc1cccc(S(=O)(=O)N2CCCC2)c1)Cc1nc2ccccc2c(=O)[nH]1	3.14% (inactive)
